HEK cytotox: HEK 293 cell cytotoxicity; HEK 293 viability, ATP luminescence (CellTiter-Glo), 48-72 h; Potency, µM (top dose mostly 115 µM), for the others: at the highest dose activity change, negative = cytotoxicity, most hits filed as inhibitors; hit rate 6.6% among 94,000; AID 1345083; also: nearly all actives have a fitted effect of over 60% in size
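Read-out: CellTiter-Glo ATP luminescence. Cells: HEK 293, 250 cells/well. Exposure: 48 or 72 hr, 37 degree Celsius.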
NPR1 antag: antagonists of human natriuretic peptide receptor Npr1. Potency, µM (titrated, usually from 46.3 µM), for inactives: at the top dose activity change, negative = inhibition, most hits filed as inhibitors. P16066. hit rate 1.6% among 76,000. HEK293 hNpr1 GloSensor cGMP, ANP-stimulated luminescence; calls by dose curve; also: nearly all actives have a fitted effect of over 60% in size
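HEK293 cells stably expressing human Npr1 and cGMP GloSensor pGS-40F, loaded 2 h with 2% GloSensor reagent, given compound 30 min at room temperature. Luminescence read before and 20 min after 0.1 nM hNppA.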
GPT2 inh: blocks human glutamate pyruvate transaminase 2 | Q8TD30 | Recombinant GPT2, coupled pyruvate oxidase/HRP Amplex Red fluorescence | Potency, µM (doses to about 57.7 µM), for the others: top-dose activity change, negative = inhibition, most hits filed as inhibitors | hit rate 0.25% among 100,000 | AID 1671188; also: nearly all actives have a fitted effect of over 60% in size
Target sequence (Q8TD30 whole entry, looked up): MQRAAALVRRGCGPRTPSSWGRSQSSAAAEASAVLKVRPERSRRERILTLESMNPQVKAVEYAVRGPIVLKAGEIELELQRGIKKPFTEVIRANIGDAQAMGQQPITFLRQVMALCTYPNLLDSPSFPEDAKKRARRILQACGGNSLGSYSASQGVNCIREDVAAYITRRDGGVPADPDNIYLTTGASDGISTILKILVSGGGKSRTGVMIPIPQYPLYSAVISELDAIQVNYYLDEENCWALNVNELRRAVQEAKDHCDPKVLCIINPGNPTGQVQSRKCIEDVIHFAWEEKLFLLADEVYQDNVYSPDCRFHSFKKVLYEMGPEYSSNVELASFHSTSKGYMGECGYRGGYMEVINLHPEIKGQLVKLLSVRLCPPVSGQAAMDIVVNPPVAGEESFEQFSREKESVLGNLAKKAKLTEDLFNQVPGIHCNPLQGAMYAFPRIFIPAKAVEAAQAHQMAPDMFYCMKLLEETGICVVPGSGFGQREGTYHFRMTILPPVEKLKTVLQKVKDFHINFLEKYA
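Inhibition is scored from Amplex Red fluorescence generated when pyruvate oxidase and HRP act on pyruvate released by GPT2. Reactions contain 10ng/uL enzyme, 250uM a-KG and 2mM L-alanine and run 30 min at room temperature.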
Luciferase inh: inhibitors of firefly (Photinus pyralis) luciferase; purified P. pyralis luciferase, luminescence, biochemical; Potency, µM (titrated, usually from 115 µM), usual class: inhibitors; hit rate 2.5% among 76,000; AID 1347043; also: nearly all actives have a fitted effect of over 65% in size
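Cell-free enzyme assay, 10nM P. pyralis luciferase, luciferin and ATP each at 10uM. Inhibition profiled over a 6-point titration, read as luminescence.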
3T3 cytotox: kills NIH 3T3 cells | NIH 3T3 viability, CellTiter-Glo ATP luminescence, 48-72 h | Potency, µM (titrated, usually from 96.7 µM), without a hit: top-dose activity change, negative = cytotoxicity, most hits filed as inhibitors | hit rate 4.3% among 94,000 | AID 1345082; also: nearly all actives have a fitted effect of over 55% in size
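Cells were seeded at 400 per well, treated with pin-transferred compound, and kept 48 or 72 hr at 37 °C before CellTiter-Glo addition and luminescence imaging of cellular ATP.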
* = called active by the depositor; i = inactive; ? = inconclusive; · = not tested or not shown; [ ] = remark or other dose. An excerpt weighted towards active compounds, which were near 10% of everything screened. Unless noted, calls follow the shape of the dose curve; as a rule, active = well fitted curve in the direction sought with a large enough effect; inconclusive = small, poorly fitted or top-dose-only effect, or another doubt; inactive = no such curve, though single readings can be large; an effect the other way counts as inactive or inconclusive. % is scaled to controls: 0 for no effect and ±100 for the full control effect; potency is read from the fitted curve at half-maximal effect.

SMILES | HEK cytotox | NPR1 antag | GPT2 inh | Luciferase inh | 3T3 cytotox
C[S+](=O)([O-])N1CC2(CCN(Cc3c[nH]c4ccccc34)CC2)Cc2ccccc21 | 45µM* | · | 2% | · | 25µM*
O=C(NC1CCCCC1)c1ccc2nnc(-c3cc(C(F)(F)F)cc(C(F)(F)F)c3)n2c1 | 35µM* | · | i | · | 32µM*
O=C(NCC1CC1)c1nc2c(o1)CCN(CCCc1ccccc1)CC2 | ? | 3%[70.6 µM] | i | ? | -20%[138 µM]
Cn1cc(-c2ccccc2)c2nc(COc3ccc(Cl)cc3)cn2c1=O | ? | -21%[70.6 µM] | -8%[88.5 µM] | i | 50µM*
COc1ccccc1CNC(=O)c1cc2n(n1)CC(c1ccc(Cl)cc1)OC2 (centres undefined) | 40µM* | ? | i | i | ?
COc1ccc(-c2cc(N3CCC(NC(=O)c4ccc(Cl)cc4)C3)n[nH]2)cc1 (centres undefined) | ? | -13% | -15% | i | ?
Cc1nn(Cc2ccccc2)c(C)c1[C@@H]1C=C[C@@H](NC(=O)Nc2ccccc2)C1 | ? | -21%[70.6 µM] | -28%[88.5 µM] | i | ?
COc1ccccc1CCC(=O)N1CC(F)(F)C[C@H]1c1nnc(C)o1 | -8% | 1% | i | i | -17%
COc1ccccc1CN1CCNc2cc(-c3ccccc3)ncc2C1 | ? | -3%[70.6 µM] | -6%[88.5 µM] | ? | ?
Cn1nc(C(=O)N2CCCN(c3cc(-c4ccccc4)[nH]n3)CC2)c2ccccc21 | 28µM* | -2% | ? | i | ?
CCCN[C@H]1C[C@@H](Cc2cc(COc3ccccc3)on2)C1(C)C | ? | -5%[70.6 µM] | -3%[88.5 µM] | i | ?
CN(Cc1ccon1)C(=O)C1CCN(C(=O)C2CCC2)CC1 | -2% | 1% | 1% | i | 3%
COc1ccc(-c2cn3cc(C(=O)NCC4CCCCC4)nc3s2)cc1 | ? | · | i | · | -31%
COCCn1c(=O)c2c(n1Cc1ccccc1)CN(C(=O)c1cc3ccccc3n1C)CC2 | -11% | -1% | i | i | 28µM*
O=C(NC1CC1)C1CCCN1Cc1ccc(-c2cncnc2)cc1 (centres undefined) | i | · | i | · | 0%
Cc1cc(C(=O)N2CC(Oc3ccc(-c4nc(-c5ccccc5)no4)cc3)C2)n[nH]1 | 7% | 1% | -10% | ? | i
O=C(NCc1cccc(C(F)(F)F)c1)c1cn2cc(-c3ccc(F)cc3)sc2n1 | ? | · | i | · | 40µM*
COc1ccc(C(=O)N2CCC(Oc3ncccc3C(=O)N3CCCCC3)C2)c(OC)c1 (centres undefined) | 1% | -3% | i | i | -13%
O=C(c1ccccc1)N1CC2(CCCCN2CC2CC2)Cc2ccccc21 (centres undefined) | ? | · | 3%[88.5 µM] | · | -12%[138 µM]
CCSC(=N)N | · | · | 1% | · | ·
CCNc1ncnc2sc3c(c12)CCN(Cc1ccc[nH]1)C3 | ? | -9% | 4% | i | 40µM*
CN(C)CCNC(=O)c1cnc2c(c1)N(C(=O)Cc1cn(C)c3ccccc13)CCC2 | -5%[172 µM] | -3%[70.6 µM] | i | i | ?
Cn1ncc2c(C(=O)N3CCN(Cc4ccccc4)CC3)cc(-c3ccc(Cl)cc3Cl)nc21 | 40µM* | · | i | · | ?
O=C(NC1CC1)c1ccccc1OC1CN(Cc2ccncc2)C1 | ? | 0% | i | i | 2%
CC(C)[C@H]1CC[C@@]2(O)COC(=O)[C@H]2[C@@H]1/C=C(\CO)C(=O)O | · | · | i | · | ·
SMILES | HEK cytotox | NPR1 antag | GPT2 inh | Luciferase inh | 3T3 cytotox
CNC(=O)c1cn2cc(-c3ccc(OC)cc3)sc2n1 | 71µM* | · | 4%[88.5 µM] | · | 100µM*
CC(C)(O)Cn1c(NC(=O)c2ccc(-c3cn[nH]c3)s2)nc2cc(CN3CCOCC3)ccc21 | · | · | i | · | ·
CN1CCN(c2cc(=O)c3ccnc(-c4ccccc4O)c3o2)CC1 | -5%[172 µM] | -7%[70.6 µM] | 2%[88.5 µM] | i | 22µM*
COc1cccc(OCc2nc3c(n2Cc2ccccc2)C(=O)N(Cc2cccc(Cl)c2)CCN3)c1 | 25µM* | -15% | -25% | i | ?
Cc1noc(C)c1-c1cc(-c2cccc(N3CCOCC3)c2)cn2cncc12 | ? | -8%[70.6 µM] | -12%[88.5 µM] | i | 18µM*
COc1ccc(C(=O)N(CC2CC2)CC2CN(C(=O)Nc3ccccc3)CCO2)cc1OC (centres undefined) | 28µM* | 1% | i | i | ?
O=C(C1CC1)N1CCC(Cc2noc(-c3ccccc3)n2)C1 (centres undefined) | -30% | -5% | -5% | i | ?
O=C(Cc1ccc(Cl)cc1)N1CCC2(CC1)NC(=O)N(c1ccccc1Cl)N2 | 89µM* | -1% | ? | i | 40µM*
Cn1nccc1C(=O)N1CC(C(=O)Nc2ccccn2)C2(CCOCC2)C1 (centres undefined) | i | 5% | 5% | i | -2%
COc1ccc([C@H]2C[C@@H](O)[C@@H](O)[C@@H]2NC(=O)c2nc3ccccc3s2)cc1 | ? | -26%[70.6 µM] | -3%[88.5 µM] | 45µM* | -27%[138 µM]
COc1ccc2c(c1)O[C@H]1[C@H](CO)CN([S+](=O)([O-])c3cccs3)[C@@H]21 | 50µM* | · | · | · | ?
COCC1CN(C2CCC2)CC12CCN(C(=O)c1nccc3ccccc13)CC2 (centres undefined) | ? | -20% | i | i | -22%
Cc1nc2c(c(-c3ccc(Cl)cc3)n1)CCN(C(=O)Cc1cccc(Cl)c1)CC2 | ? | -4% | -15% | i | ?
O=C(Nc1cnc(-c2cccnc2)nc1)C1CCCC1 | 4% | -11% | i | 32µM* | -6%
Cc1nc(-c2ccc(Cl)cc2)n(Cc2ccccc2F)c(=O)c1CCO | 45µM* | 3% | 3% | i | ?
CC1=C[C@@H](CO)[C@H](C(C)C)C[C@H]1Cc1nnc(-c2ccc(N(C)C)cc2)o1 | ? | -28%[70.6 µM] | i | ? | 89µM*
COc1ccccc1OCC(O)CN1CCN(CC(=O)Nc2c(C)cccc2C)CC1 (centres undefined) | · | · | -17% | · | ·
COCc1nc(CCNC(=O)c2cc(C)[nH]n2)no1 | 0% | -1% | 4% | i | i
Cn1cnc(S(=O)(=O)N2CCCC(Cc3noc(-c4ccccc4)n3)C2)c1 (centres undefined) | ? | 2% | ? | 35µM* | ?
FC(F)(F)c1ccc2nc([C@H]3CCN(C4CCOCC4)C3)[nH]c2c1 | ? | -2%[70.6 µM] | 0%[88.5 µM] | i | -16%[174 µM]
O=C1CC2(CCN(Cc3ccsc3)CC2)Oc2ccccc21 | ? | 10%[70.6 µM] | -2%[88.5 µM] | 45µM* | ?

Compound activity deposited in PubChem BioAssay by National Center for Advancing Translational Sciences (NCATS).
